Our source for the sensor-assay potency score (higher = more potent) values is the OligoGym collection.
Also: reference of the scale not given here.

The first assay has as its target DLAT. Briefly: pooled miR-30 sensor sort-seq; sequence = guide strand. To be noted: shRNA.
As to TTGCTGATTGGGATATCTGTGA, the sensor-assay potency score (higher = more potent) is -0.131.
As for TTTGTCTTATAACTGTGTCCAT, the sensor-assay potency score (higher = more potent) was -0.255.
Still for that read-out and setting: to TTCTCCCATATTTACATCGATA belongs -1.59.
For the sequence TAATCGCTGTGCAATAACCCGA, the sensor-assay potency score (higher = more potent) was -0.457.
Still for that read-out and setting: the value for TTGTCTTATAACTGTGTCCATC was -1.31; that for TTGATTGCATTAATCGCTGTGC was 0.199.
Still for that read-out and setting: the value for TGATTTTGTCTTATAACTGTGT was 0.275; that for TATCTGTGAAGACACCTGTAGG was -1.1.
The same measure, in the same setting: to TTGTGTAAGATCAATCCCTTTC belongs -0.362; to TAGAAAGGTAATAATGAGGTAT, -0.0638; to ATATCTGTGAAGACACCTGTAG, -0.267.
For the sequence TTGCTAAAGAAACAACATCATT, the sensor-assay potency score (higher = more potent) is -1.57.

In the next assay the target is DLGAP2. The description is as above. The conditions noted are these: shRNA.
The sequence TTGTTCGGAAACATCCCGGGAG returned a sensor-assay potency score (higher = more potent) of 0.236.
On the same count and under the same terms, to TTGTCTGTCGGGCAGGTCCAGG belongs -1.29; to TTTTTTTGAATGCTACAGCTGG, -0.304; to TAGCTGTGACTCCTTGTTCGGA, -0.676.
Still for that read-out and setting: the value for TCCTTGTTCGGAAACATCCCGG was -1.01.
In turn, TTTACCGAGAATTTCCTCCGAG showed a sensor-assay potency score (higher = more potent) of 0.34.
TAGAACGTTTAAAACGTCCGTG: the sensor-assay potency score (higher = more potent) was -0.169.
The same measure, in the same setting: the value for TTGACGTCGTTGTTGCTCTTGG was 0.201; that for TTGTATATGAGACAGCTGCTGT was -0.506.
Same read-out and setting: to TAGATCTCGATGCTGTCCGCGC belongs -0.416.
On the same count and under the same terms, the value for TTCAACTTCACTGAAGACGGAC was -0.0753; that for ATAGGTGCTGTCGCTGTCCAGG was -0.97.

The target in a further assay is DMBX1. The description is as above. The conditions noted are these: shRNA.
Take TGACTGCTCAGACAGACTCAGG: the sensor-assay potency score (higher = more potent) was -1.97.
As for TTTTACTGTTCAGGGTAGCTGA, the sensor-assay potency score (higher = more potent) is -0.522.
Consider TGGGTAGTGAGTCTTCTGGAAG, for which the sensor-assay potency score (higher = more potent) is -2.04.
On the same count and under the same terms, the value for TGAACCACACCTGCACCCGGGC was -1.56.
Same read-out and setting: the value for TGAGCCGTGAACGCTGTGCGGC was -1.33.
On the same count and under the same terms, to TTGAACCACACCTGCACCCGGG belongs -0.844; to TCACGCATCACCACATCTGGGT, 0.0309; to TTCCTTCTGCAGGCTACGCTGC, -1.18.
As to TTCTTCCGGAACTTGGCCCGGC, the sensor-assay potency score (higher = more potent) is -0.414.
With TTGTACATGGCGCTGAGTGAGT, the sensor-assay potency score (higher = more potent) was -0.81.
On the same count and under the same terms, to TTACTGTTCAGGGTAGCTGATG belongs -1.25; to TCTGGGTAGTGAGTCTTCTGGA, -0.662.

A further assay addresses DMKN. The assay is described as above. The conditions noted are these: shRNA.
Sequence TCGAATGACATCTTCTGCCTGT gave a sensor-assay potency score (higher = more potent) of 0.442.
The same measure, in the same setting: to TTGTTGTCACCATTGCTGCCAC belongs -0.584; to TTCTGTTTGAAATCCTCCCAGA, -0.45.
Regarding TAGTTCTGATCGGCTCTGCCTG, the sensor-assay potency score (higher = more potent) is -0.576.
